Tb PFK inh-1 = blocks T. brucei phosphofructokinase. actives 0.17% (n = 330,000). T. brucei PFK, ADP-Glo luminescence. Potency, µM (top dose mostly 57.5 µM), actives largely listed as inhibitors. O15648; note: nearly all actives have a fitted effect of over 60% in size
Target sequence (O15648 whole entry, looked up): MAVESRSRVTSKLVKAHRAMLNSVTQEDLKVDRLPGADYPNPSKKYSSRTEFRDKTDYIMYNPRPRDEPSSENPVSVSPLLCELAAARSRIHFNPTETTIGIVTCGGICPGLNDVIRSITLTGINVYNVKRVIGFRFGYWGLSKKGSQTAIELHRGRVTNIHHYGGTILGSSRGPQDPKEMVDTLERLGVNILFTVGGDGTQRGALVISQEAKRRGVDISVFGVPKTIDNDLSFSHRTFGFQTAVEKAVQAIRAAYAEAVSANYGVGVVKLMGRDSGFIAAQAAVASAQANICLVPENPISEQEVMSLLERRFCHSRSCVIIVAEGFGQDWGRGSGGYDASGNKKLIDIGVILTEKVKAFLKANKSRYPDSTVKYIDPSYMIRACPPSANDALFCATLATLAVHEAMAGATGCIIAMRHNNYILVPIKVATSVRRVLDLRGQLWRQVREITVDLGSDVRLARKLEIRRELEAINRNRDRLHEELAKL
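Activity is normalized to no-enzyme wells (full inhibition) and 1.25 nM enzyme wells (no inhibition). Reaction: 0.5 mM F6P, 0.1 mM ATP, 45 min RT, ADP-Glo luminescence; concentration-response curves fitted and classed by quality.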
Tb PGK inh = inhibitors of T. brucei phosphoglycerate kinase. PGK/GAPDH coupled, Kinase-Glo luminescence, 60 min. Potency, µM (series often up to 57.5 µM), actives largely listed as inhibitors. actives 0.043% (n = 380,000). AID 602233; note: nearly all actives have a fitted effect of over 60% in size
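Recombinant glycosomal PGK reaction used 1,3-bisphosphoglycerate generated in-well by GAPDH (100nM final) in 100mM TEA pH 7.6, 5mM MgCl2, 0.01% Tween-20. After 60 minutes at room temperature, ATP was read by Kinase-Glo Plus luminescence end-point.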
PI4K2A inh = inhibitors of human PI4K2A; purified PI4K2A, ADP-Glo luminescence, 1 h; active compounds read low; Q9BTU6; activity change, negative = inhibition, % at 76.9 µM; actives 0.13% (n = 420,000); in the data active = activity change below about -50%; inconclusive = mostly about -30% to -49%
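PI4K2A activity was measured by ADP-Glo luminescence: enzyme (4 ug/mL stock) and phosphatidylinositol (1.2 mM stock) in Tris pH 7.5/MgCl2/EGTA/Triton X-100 buffer were reacted with ATP (300 microM stock) for one hour at ambient temperature.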
Pin1 inhibitor = inhibitors of human Pin1; Q13526; Pin1 FP peptide displacement, HiFluor488, 10 min; Potency, µM (titrated, usually from 115 µM), most hits filed as inhibitors; actives 0.009% (n = 390,000); active = well fitted inhibition curve with a large enough effect in the polarisation, with a control signal flat, not every such curve was filed as active; inconclusive = small, poorly fitted or top-dose-only effect, or effect the other way, or a change in a side signal; inactive = no such curve, though single readings can be large or run the other way; the % refers to the polarisation
Target sequence (Q13526 whole entry, looked up): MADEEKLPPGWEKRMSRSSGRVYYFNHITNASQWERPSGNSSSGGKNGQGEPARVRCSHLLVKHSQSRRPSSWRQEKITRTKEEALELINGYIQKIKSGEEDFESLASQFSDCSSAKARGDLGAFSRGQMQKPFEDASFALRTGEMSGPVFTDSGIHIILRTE
BCR signal inh = blocks chronic active B-cell receptor signaling. ABC-DLBCL IkBa-CBG/CBR reporter, luminescence ratio, 4 h. Potency, µM (series often up to 46.1 µM), hits mostly inhibitors. actives 0.05% (n = 340,000). AID 493014; active = well fitted inhibition curve with a large enough effect in the signal ratio, with a control signal flat, not every such curve was filed as active; inconclusive = small, poorly fitted or top-dose-only effect, or effect the other way, or a change in a side signal; the % refers to the signal ratio
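Doxycycline induced both beetle luciferases in TMD8 lymphoma cells; IKK-driven degradation limits the IkappaBalpha-fused green signal, while red luminescence normalises for cell number and nonspecific effects. Compounds tested up to 46 uM, 4 hrs.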
TbPFK ATP = orthogonal confirmation of T. brucei phosphofructokinase inhibitors; shares compounds with Tb PFK inh-1; Tb PFK enzyme, ATP depletion, Kinase-Glo Plus luminescence; Potency, µM (series often up to 57.5 µM); actives 47% (n = 1,100); AID 504636; calls by dose curve; note: nearly all actives have a fitted effect of over 60% in size
Tb PFK inh-2 = T. brucei PFK enzyme inhibition, hit validation; shares compounds with Tb PFK inh-1; purified T. brucei PFK, ADP-Glo luminescence, 45 min; Potency, µM (titrated, usually from 57.5 µM), most hits filed as inhibitors; actives 41% (n = 1,100); note: nearly all actives have a fitted effect of over 60% in size
Hits are given with their value; i = inactive; ? = inconclusive; nt = no result shown. This is a sample that favours compounds with a hit; in the whole collection about 0.34% have one here. Unless noted, calls come from the whole dose curve; as a rule, active = well fitted curve in the direction sought with a large enough effect; inconclusive = small, poorly fitted or top-dose-only effect, or another doubt; inactive = no such curve, though single readings can be large; an effect the other way counts as inactive or inconclusive.

SMILES | Tb PFK inh-1 | Tb PGK inh | PI4K2A inh | Pin1 inhibitor | BCR signal inh | TbPFK ATP | Tb PFK inh-2
CCOc1ccc(C(=O)Nc2cnn(Cc3ccc(Cl)c(Cl)c3)c2)cc1 | ? | i | i | i | i | nt | nt
O=C1c2ccccc2C(=O)N1Cc1ccncc1 | nt | nt | nt | i | nt | nt | nt
NS(=O)(=O)c1ccc(NC(=S)NC2CCCC2)cc1 | ? | i | i | i | ? | i | i
NS(=O)(=O)c1ccc(CNC(=S)Nc2ccc(F)c(Cl)c2)cc1 | ? | i | i | i | i | nt | nt
COc1ccc(-c2noc(CN(C)CCC3CCCCO3)n2)cc1 (centres undefined) | i | i | i | i | i | nt | nt
O=C(Nc1cnn(Cc2ccc(Cl)c(Cl)c2)c1)C12CC3CC(CC(C3)C1)C2 | ? | i | i | i | i | ? | ?
CC(C)OCCCNC(=S)Nc1ccc(S(N)(=O)=O)cc1 | 26.9µM | i | i | i | ? | 6.75µM | 13.5µM
O=C(c1ccccc1O)N(Cc1ccco1)Cc1ccco1 | nt | nt | nt | i | nt | nt | nt
COC(=O)c1ccc(-c2noc(CN(C)CCC3CCCCO3)n2)cc1 (centres undefined) | ? | i | i | i | ? | i | ?
CN1CCN(C(=S)c2ccc(N(C)C)cc2)CC1 | ? | i | i | i | i | 12µM | 26.9µM
O=C1CCCC2=C1C1(CCSCC1)N=C(Nc1nc3ccccc3o1)N2 | nt | nt | nt | i | nt | nt | nt
CCc1c(C)sc(NC(=O)c2ccoc2C)c1C(N)=O | ? | i | i | i | i | 3.38µM | 8.49µM
O=S(=O)(c1ccc(NC(=S)NCc2ccc(F)cc2)cc1)N1CCOCC1 | 23.9µM | i | i | i | i | 12µM | 30.1µM
CCc1nnc(NC(=O)C(=O)NCCOC(=O)c2ccccc2Cl)s1 | ? | i | i | i | i | i | ?
O=S(=O)(c1ccc(NC(=S)NCCc2ccccc2)cc1)N1CCOCC1 | i | i | i | i | i | nt | nt
Cn1c2cc(S(C)(=O)=O)sc2c2cnn(Cc3ccccc3F)c(=O)c21 | nt | nt | nt | i | nt | nt | nt
CC(Cc1ccccc1)NCCCCl (centres undefined) | nt | nt | i | nt | nt | nt | nt
Fc1ccc(NCc2cccnc2)cc1F | 23.9µM | i | i | ? | i | 13.5µM | 26.9µM
CN1CCN(C(=S)c2ccc([N+](=O)[O-])cc2)CC1 | i | i | i | i | i | nt | nt
NS(=O)(=O)c1ccc(NC(=O)COc2ccc(Cl)cc2)cc1 | 1.9µM | nt | i | i | i | 1.07µM | ?
Cc1nc(Cc2nnc(SCC(=O)N3CCN(c4ccc(O)cc4)CC3)o2)cs1 | ? | i | i | ? | i | ? | ?
CCOC(=O)c1c(-c2ccco2)csc1NC(=O)COC(=O)c1cnccn1 | 6.75µM | i | i | ? | i | 23.9µM | i
c1ccc(CNCc2nnc(-c3cc4ccccc4[nH]3)o2)cc1 | nt | nt | nt | i | nt | nt | nt
CC(Nc1cccc([N+](=O)[O-])c1)C(=O)Nc1ccc(S(=O)(=O)N2CCCC2)cc1 (centres undefined) | ? | i | i | i | ? | ? | ?
CSc1ccc(C(=S)N2CCN(C)CC2)cc1 | ? | i | i | i | i | 21.3µM | ?
SMILES | Tb PFK inh-1 | Tb PGK inh | PI4K2A inh | Pin1 inhibitor | BCR signal inh | TbPFK ATP | Tb PFK inh-2
c1ccc(Cn2cnc3ccccc32)cc1 | i | nt | i | i | i | nt | nt
CCOc1cccc(N2C(=O)/C(=C/c3ccco3)C(=O)NC2=S)c1 | ? | ? | i | i | i | ? | ?
c1ccc(-c2csc(-n3cnnn3)n2)cc1 | ? | i | i | i | i | ? | i
COc1cccc(C2c3c(ncn(-c4ccc(F)cc4)c3=N)Oc3ccc4ccccc4c32)c1 (centres undefined) | nt | nt | nt | i | nt | nt | nt
Cc1ccc(-c2cc(C(=O)Nc3nccs3)c3ccccc3n2)c(C)c1 | i | i | i | i | ? | nt | nt
COc1ccccc1NS(=O)(=O)c1cc(NC(=O)c2ccc(Cl)nc2)ccc1N1CCCC1 | 16.9µM | i | i | i | i | 4.78µM | 6.01µM
O=C(CCNc1ccc(Cl)c(C(F)(F)F)c1)c1ccco1 | ? | i | i | i | i | ? | ?
O=[N+]([O-])c1ccc(NC(=S)NCc2ccc(F)cc2)cc1 | ? | i | i | ? | ? | 19µM | ?
Cc1ccc(-c2cc(C(=O)Nc3nccs3)c3ccccc3n2)o1 | 30.1µM | i | i | i | ? | 21.3µM | ?
CN(C)c1ccc(C(=S)N2CCN(Cc3ccccc3)CC2)cc1 | ? | i | i | i | i | nt | nt
Cc1ccc(N2C(=O)[C@@H]3[C@H](C2=O)C2c4ccccc4C=CN2[C@@H]3C(=O)c2ccco2)cc1 (some centres undefined) | i | i | i | ? | i | nt | nt
O=C(CCNc1ccc(F)c(Cl)c1)c1ccco1 | ? | i | i | i | i | 13.5µM | 21.3µM
Nc1c(I)cc(I)c(C(=O)N(CCC(=O)O)c2ccccc2)c1I | nt | nt | i | nt | nt | nt | nt
O=C(CCNc1cccc(C(F)(F)F)c1)c1ccco1 | i | i | i | i | ? | nt | nt
Cn1c2cc(C=O)sc2c2cnn(Cc3ccccc3F)c(=O)c21 | nt | nt | nt | i | nt | nt | nt
NS(=O)(=O)c1ccc(NC(=O)COC(=O)COc2ccc(Cl)cc2)cc1 | i | i | i | i | i | nt | nt
CCOC(=O)c1c(NC(=O)COC(=O)c2cnccn2)sc(C(=O)NC)c1C | i | i | i | i | i | nt | nt
CN1CCN(N)CC1 | nt | nt | i | nt | nt | nt | nt
Clc1ccc(Cn2ncc3c(N4CCCC4)ncnc32)cc1 | ? | i | i | i | ? | ? | ?
O=[N+]([O-])c1ccc(NC(=S)NCc2ccncc2)cc1 | ? | i | i | i | ? | nt | nt
S=C(NCc1ccc(Cl)cc1)Nc1ccncc1 | 8.49µM | i | i | i | i | 7.57µM | 12µM
CC(=O)Nc1ccc(NC(=O)C(c2ccccc2)N2Cc3ccccc3C2=O)cc1 (centres undefined) | nt | i | i | i | nt | nt | nt
CN1CCN(C(=S)c2ccc(Br)cc2)CC1 | ? | i | i | i | i | 12µM | 13.5µM
COc1ccc(-c2cc(=NCCC(=O)O)c3cc(C)ccc3o2)cc1 | ? | i | i | i | ? | i | ?
CCCC(=O)O[C@]1(C(=O)CC)CC[C@H]2[C@@H]3CCC4=CC(=O)CC[C@]4(C)[C@H]3[C@@H](O)C[C@@]21C | nt | nt | i | nt | nt | nt | nt
SMILES | Tb PFK inh-1 | Tb PGK inh | PI4K2A inh | Pin1 inhibitor | BCR signal inh | TbPFK ATP | Tb PFK inh-2
O=C(O)[C@@H](c1ccccc1)N1Cc2ccccc2C1=O | ? | i | i | i | i | ? | ?
NS(=O)(=O)c1ccc(NC(=S)NC2CCCCCC2)cc1 | i | i | i | i | ? | nt | nt
NS(=O)(=O)c1ccc(NC(=S)NCc2ccc(F)cc2)cc1 | 23.9µM | i | i | i | i | 10.7µM | 23.9µM
NS(=O)(=O)c1ccc(NC(=O)CSc2ccccc2)cc1 | 15.1µM | i | i | i | i | 23.9µM | 30.1µM
NS(=O)(=O)c1ccc(NC(=S)NCc2ccc(Cl)cc2)cc1 | 12µM | i | i | i | ? | 2.69µM | 5.36µM
O=[N+]([O-])c1cc(Cl)c2cccnc2c1O | i | i | i | i | 11.2µM | nt | nt
Fc1cc2ncn(Cc3ccccc3)c2cc1F | ? | i | i | i | i | ? | ?
